Bioassay records (PubChem BioAssay)
Methyltransferases – Primary Screen for Target Class Profiling of Small Molecule Inhibitors of Methyltransferases | 25,000 compounds, 3.9% hits | calls only at 40 µM | purified enzyme, MTase-Glo SAH luminescence; hits give low values | AID 1745853, 2022; call rule not given here
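Each enzyme was reacted with SAM and its substrate, with compounds tested once at 40 uM; SAH formed was read by MTase-Glo luminescence.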
Each line names hits and unclear results; the compound was inactive in the other large screens; ! = not confirmed by another sample. Only a selection was taken, and hits are over-represented in it overall.

COC(=O)C1=COC(O[C@@H]2O[C@H](COC(=O)/C=C/c3ccc(O)cc3)[C@@H](O)[C@H](O)[C@H]2O)C2C(CO)=CCC12 (some centres not stated)	none
N#Cc1cc(-c2ccnc(Nc3ccc(N4CCOCC4)cc3)n2)ccc1OC1CCOCC1	none
COc1ccccc1CNC(=O)C1c2c(n(C)c3ccccc23)SCC(=O)N1c1ccc(C(C)C)cc1 (configuration not stated)	none
Cc1cc(C)cc(NC(=O)Cn2nc3n(Cc4ccc(F)cc4)c(=O)c4ccccc4n3c2=O)c1	none
O=C(NCCc1nc2cccnc2n1-c1ccccc1)c1cccnc1	none
COc1cc2c(Nc3cc(F)c(Cl)c(Cl)c3)ncnc2cc1OCC1CCCN(C)CCC1	Methyltransferases active
CC1CCCCC1NC(=O)C1(C)Cn2c(cc3sccc32)C(=O)N1CCCc1ccccc1 (configuration not stated)	none
Cc1ccc(Cn2c(=O)c3ccc(C(=O)NC(C)C)cc3n3c(=O)n(Cc4ccccc4)nc23)cc1	none
COc1ccc(F)cc1-c1ccc(CN2CCC(NC(=O)c3ccc(Cl)cc3)C2)cc1 (configuration not stated)	none
COc1ccc(NC(=O)COc2ccc(NC(=O)C3CC3)cn2)cc1	none
CC(C)OCCCn1c(=O)c2cc(Cl)ccc2n2c(SCc3ccccc3Cl)nnc12	none
Cc1ccc(S(=O)(=O)NCCn2c(CCc3ccccc3)nc3ccccc32)c(C)c1	none
Cc1nc(N=Nc2cc(S(=O)(=O)O)c3cc([N+](=O)[O-])cc(S(=O)(=O)O)c3c2)c(COP(=O)(O)O)c(C=O)c1O	Methyltransferases active
O=S(=O)(NCCn1c(CCc2ccccc2)nc2ccccc21)c1ccc(Br)cc1	none
C/C(=C\CC/C(C)=C/CC[C@]1(C)CCc2cc(O)cc(C)c2O1)CC/C=C(\C)C(=O)O	Methyltransferases active
Cc1cccc(CSc2nnc3n(C)c(=O)c4ccc(C(=O)NC5CCCC5)cc4n23)c1	none
CC1(C)CC[C@]2(C(=O)O[C@@H]3O[C@H](CO)[C@@H](O)[C@H](O)[C@H]3O)CC[C@]3(C)C(=CCC4[C@@]5(C)C[C@@H](O)[C@H](O)C(C)(C)C5CC[C@]43C)C2[C@@H]1O (some centres not stated)	Methyltransferases active
CC1=CC(=O)[C@@]2(C(C)C)C[C@@H]12	Methyltransferases active
c1ccc(-n2cc(CN3CCCN(Cc4cccs4)CC3)nn2)cc1	none
CCCN1C(=O)c2c(C(=O)NCCc3ccc(C)cc3)ncn2CC1(C)C(=O)NCc1ccc(C)cc1 (configuration not stated)	none
COc1ccc(-c2nnc3n(Cc4ccccc4Cl)c(=O)c4ccccc4n23)c(OC)c1	none
Nc1ncnc2c1ncn2[C@H]1CCCO1	none
COc1ccc2cc3n(c2c1)CC(C)(C(=O)NCC1CCCO1)N(Cc1cccnc1)C3=O (configuration not stated)	none
CNC(=O)c1ccccc1Nc1nc(Nc2ccc3c(c2OC)CCCC(N2CCN(CCO)CC2)C3)ncc1Cl (configuration not stated)	Methyltransferases active
CCCSc1nc(N[C@@H]2C[C@H]2c2ccc(F)c(F)c2)c2nnn([C@@H]3C[C@H](OCCO)[C@@H](O)[C@H]3O)c2n1	Methyltransferases active
CC1(C(=O)NC2CCCCCCC2)Cn2c(ccc2-c2ccco2)C(=O)N1CCc1cccs1 (configuration not stated)	none
Cc1ccc(N2C(=O)CSc3c(c4ccccc4n3C)C2C(=O)NCCCOC(C)C)cc1Cl (configuration not stated)	none
CC(C)OCCCn1c(=O)c2ccccc2n2c(=O)n(CC(=O)NCc3ccccc3)nc12	none
C/C1=C\CCC(C)CCO[C@@H]2O[C@H](CO[C@@H]3OC[C@H](O)[C@H](O)[C@H]3OC1=O)[C@@H](O)[C@H](O)[C@H]2O (some centres not stated)	none
CCOC(=O)c1ccc(N2C(=O)CSc3c(c4ccccc4n3C)C2C(=O)NCc2ccc(F)cc2)cc1 (configuration not stated)	none
CC(O)c1cc(C(=O)N[C@@H](C)Cn2ccc(-c3ccc(C#N)c(Cl)c3)n2)n[nH]1 (some centres not stated)	none
CC(C)CCn1c(=O)c2ccc(C(=O)NC(C)C)cc2n2c(=O)n(Cc3ccccc3)nc12	none
COCCN1C(=O)c2c(-n3cccc3)c3cc(C)ccc3n2CC1(C)C(=O)NC1CCCCC1 (configuration not stated)	none
COc1cccc(-c2[nH]cnc2-c2ccccc2)c1OCCCN(C)C	none
Cc1c(Cl)cccc1N1C(=O)c2cc3occc3n2CC1(C)C(=O)NC1CCCCC1 (configuration not stated)	none
C=CC(=O)Nc1cccc(Oc2nc(Nc3ccc(N4CCN(C)CC4)cc3OC)ncc2Cl)c1	none
Clc1ccc(C(Cn2ccnc2)OCc2c(Cl)cccc2Cl)c(Cl)c1 (configuration not stated)	Methyltransferases active
COC(=O)NCCNC(=O)c1cccc(-c2ccc(SC)cc2)c1	none
O=C(O)Cc1ccc2oc(-c3ccc(NC(=O)/C=C/c4ccc(Br)cc4)c(F)c3)nc2c1	none
